Laboratory results as given in PubChem BioAssay AID1851 (National Center for Advancing Translational Sciences (NCATS), 2009).
Among all 16,000 compounds or so, about 5,100 (32%) were called active. Roughly 25% stayed inconclusive and do not appear here. The list shows a part of the results. A number with no mark means an inactive call. The call rests on the fitted dose curve; in most records, active means well fitted curve in the direction sought with a large enough effect; inconclusive means small, poorly fitted or top-dose-only effect, or effect the other way; inactive means no such curve, though single readings can be large or run the other way.
On the % scale 0 is the no-effect control and ±100 the full control effect.

Each molecule was assayed against Cytochrome P450 3A4 (Homo sapiens) (UniProt P08684) (assay: Cytochrome panel assay with activity outcomes). Conditions: recombinant CYP, pro-luciferin dealkylation, luminescence, p450-cyp3a4; series mostly up to 57.1 µM.
Sequence of Cytochrome P450 3A4 (Homo sapiens) (P08684 whole entry, looked up): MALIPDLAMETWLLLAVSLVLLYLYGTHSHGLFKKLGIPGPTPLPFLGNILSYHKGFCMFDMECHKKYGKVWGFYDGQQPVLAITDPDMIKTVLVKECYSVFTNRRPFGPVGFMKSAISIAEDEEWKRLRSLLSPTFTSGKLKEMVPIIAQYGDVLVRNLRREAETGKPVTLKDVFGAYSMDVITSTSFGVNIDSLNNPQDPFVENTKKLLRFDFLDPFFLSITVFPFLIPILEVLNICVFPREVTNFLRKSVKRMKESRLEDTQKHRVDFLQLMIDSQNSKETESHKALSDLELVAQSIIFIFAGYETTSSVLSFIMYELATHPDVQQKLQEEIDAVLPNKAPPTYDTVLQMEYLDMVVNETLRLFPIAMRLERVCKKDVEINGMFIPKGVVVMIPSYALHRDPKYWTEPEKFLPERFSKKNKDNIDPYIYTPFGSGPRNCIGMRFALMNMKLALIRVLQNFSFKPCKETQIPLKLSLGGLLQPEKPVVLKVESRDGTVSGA
`CC(=O)N/N=C/c1cc([N+](=O)[O-])ccc1OCCOc1ccccc1` was tested, and the AC50 was “inactive”.
In the case of `COc1ccc(CNC(=O)C2CC(c3cccc([N+](=O)[O-])c3)=NO2)cc1` (stereo unspecified), the AC50 is reported as 6.31 µM (active).
With `Oc1[nH]c2ccccc2c1N=Nc1ccc(C(F)(F)F)cn1` the AC50 was “inactive”.
In the case of `CCOc1ccc(C(=O)O)cc1OC`, the AC50 is reported as “inactive”.
`C=CCN1CCc2cc(O)c(O)cc2[C@H](c2ccccc2)C1` was tested, and the AC50 was “inactive”.
For `COc1cccc(C(=O)n2c(SC)nc3cc4c(cc32)OCCO4)c1`, the AC50 was “inactive”.
For `CC1CCCC(C)N1C(=O)c1ccccc1Nc1ccc(SC(F)F)cc1` (stereo unspecified), the AC50 was 10 µM (active).
In the case of `COc1ccc2[nH]cc(CCNc3ccnc(-c4cccnc4)n3)c2c1`, the AC50 is reported as 1.26 µM (active).
In the case of `Cc1ccc(/C=C/C2=Cc3c(sc(NC(=O)CSc4n[nH]c(N)n4)c3C#N)C(C)(C)C2)o1`, the AC50 is reported as 14.1 µM (active).
For `COc1ccc(NC(=O)N2CCC3(CC2)CCN(S(C)(=O)=O)CC3)cc1`, the AC50 was “inactive”.
`COCCCNC(=O)CCC(=O)Nc1ccc2nc(N3CCOCC3)cc(C)c2c1` was tested, and the AC50 was 12.6 µM (active).
For `COC(=O)[C@@H]1C[C@H]1[C@@H](NC(=O)Oc1ccc(F)cc1)c1ccccc1`, the AC50 was 12.6 µM (active).
In the case of `CO/N=C\[C@@H](C)[C@H](OCc1ccccc1)C(C)C`, the activity, negative = inhibition is reported as 12.5% [at 11.4 µM].
With `COc1cccc(C(=O)Nc2ccc(NC(=O)c3ccco3)cn2)c1` the activity, negative = inhibition was -4.16% [at 2.29 µM].
With `CC[C@H](CN(C)C)C(=O)c1ccco1` the activity, negative = inhibition was -7.24% [at 11.4 µM].
For `O=C(Nc1ccc(Cl)cc1)c1cnc(-c2ccccc2)nc1-c1ccccc1`, the AC50 was “inactive”.
Molecule `Cc1cccc(-c2n[nH]c([N+](=O)[O-])n2)c1` has an activity, negative = inhibition of -5.58% [at 2.29 µM].
`O=C(Nc1cnn(Cc2ccc(Cl)cc2Cl)c1)c1cc(-c2cccs2)on1` was tested, and the AC50 was 10 µM (active).
`Cc1cc2cc3c(C)cc(=O)oc3c(C)c2o1` was tested, and the AC50 was 3.98 µM (active).
For `O=C(Cc1ccccc1)NC(NCCc1ccccc1)C(Cl)(Cl)Cl` (stereo unspecified), the AC50 was 14.1 µM (active).
`O=C(Cc1ccccc1)NC(=S)Nc1cc(C(F)(F)F)ccc1Cl` showed an activity, negative = inhibition of -7.93% [at 2.29 µM].
For `CCC(=O)c1ccc(OCC(O)CN2CCCCC2)cc1` (stereo unspecified), the AC50 was “inactive”.
`O=C(Cn1ccnc1[N+](=O)[O-])NCCO` showed an activity, negative = inhibition of -11.3% [at 25.6 µM].
For `Oc1cc2c(cc1O)CN(C(=S)NCCc1ccc(Cl)cc1)CCC2`, the AC50 was 3.16 µM (active).
In the case of `COc1ccc(-c2nc3cnc(Nc4ccccc4)nc3n(Cc3cccs3)c2=O)cc1`, the AC50 is reported as “inactive”.
In the case of `COCCn1c(=O)c(-c2ccc(OC)cc2)nc2cnc(N3CCNCC3)nc21`, the AC50 is reported as 15.8 µM (active).
`COc1ccc(C(=O)c2ccccc2)c(O)c1` was tested, and the activity, negative = inhibition was -12.2% [at 25.6 µM].
In the case of `O=C(N/N=C/c1ccncc1)c1cc2c(ccc3ccccc32)o1`, the AC50 is reported as 1.41 µM (active).
`Nc1ccc(S(=O)(=O)NC(=O)c2ccccc2)cc1` showed an activity, negative = inhibition of -6.82% [at 25.6 µM].
`CCOC(=O)c1sc(NC(=O)CSc2n[nH]c(-c3ccc(Cl)cc3Cl)n2)c(C#N)c1C` was tested, and the AC50 was 10 µM (active).
With `Fc1cccc(Cl)c1CSc1ncn[nH]1` the AC50 was 4.47 µM (active).
In the case of `O=C(O)/C=C/c1cn(-c2ncc(C(F)(F)F)cc2Cl)c2ccccc12`, the AC50 is reported as “inactive”.
With `CCn1cc(C(=O)N/N=C(/C)c2ccc(F)cc2)c(=O)c2cc(F)c(N3CCCC3)cc21` the AC50 was “inactive”.
`O=C(Cn1c(=O)n(Cc2ccco2)c(=O)c2c3c(sc21)CCCCC3)c1ccccc1` was tested, and the AC50 was 14.1 µM (active).
Work on `Cc1cc2nc3c(=O)[nH]c(=O)nc-3n(CC(O)C(O)C(O)CO)c2cc1C` (stereo unspecified) yielded an activity, negative = inhibition of -18.2% [at 25.6 µM].
In the case of `C/C(=N\NC(=O)c1cccc(F)c1)c1ccc(Br)s1`, the AC50 is reported as “inactive”.
`Cc1cc(Br)ccc1NCc1ccccn1` was tested, and the AC50 was 15.8 µM (active).
`CN1CCc2nc(N)nc(-c3nc(N)nc4c3CN(C)CC4)c2C1` was tested, and the activity, negative = inhibition was 3.49% [at 11.4 µM].
`CC1CN(C(=O)CN2C(=O)NC3(CCCCCC3)C2=O)CC(C)O1` (stereo unspecified) was tested, and the AC50 was “inactive”.
`NCCCCCC(=O)O` was tested, and the AC50 was “inactive”.
With `Cn1c(/C(C#N)=C(\O)c2ccc(S(=O)(=O)N3CCCCC3)cc2)nc2ccccc21` the AC50 was 14.1 µM (active).
For `CCNc1ncc2nc(-c3cc(F)cc(F)c3)c(=O)n(-c3ccc(OC)cc3)c2n1`, the AC50 was 10 µM (active).
For `Cc1nc2c(C)cccn2c1/C(O)=C1\C(=O)C(=O)N(CCN2CCOCC2)C1c1cccs1` (stereo unspecified), the AC50 was “inactive”.
`Cc1noc(NS(=O)(=O)c2ccc(NC(=O)CC34CC5CC(CC(Br)(C5)C3)C4)cc2)c1C` was tested, and the AC50 was 6.31 µM (active).
In the case of `CCCCCCCCC(=O)N/N=C/c1cccc(Br)c1`, the activity, negative = inhibition is reported as -6.69% [at 11.4 µM].
With `COc1cccc2c1OC[C@@H](CO)[C@H]2N(C)C(=O)Nc1ccc(Cl)cc1Cl` the AC50 was 14.1 µM (active).
In the case of `c1ccc(-c2noc(-c3ccc4ccccc4c3)n2)cc1`, the AC50 is reported as “inactive”.
With `COCCn1c(=O)c(-c2cn(C)c3ccccc23)nc2cnc(N3CCNCC3)nc21` the AC50 was 25.1 µM (active).
With `O=C(Cc1ccc(Cl)cc1)NNC(=O)Nc1cccc2ccccc12` the activity, negative = inhibition was -12.3% [at 2.29 µM].
With `O=C(c1cc(-c2ccc(Cl)cc2Cl)on1)N1CCN(C(=O)c2ccco2)CC1` the AC50 was “inactive”.
With `O=C(Cn1cnc([N+](=O)[O-])c1)NCc1ccc(F)cc1` the AC50 was “inactive”.
With `CCN(c1ccccc1)S(=O)(=O)c1ccc(NC(=S)NC(=O)c2ccc(Br)o2)cc1` the AC50 was “inactive”.
`Cc1cnc(CNc2ncncc2-c2ccc3c(c2)OCO3)cn1` was tested, and the AC50 was 1.58 µM (active).
With `COC(=O)CNC(=O)CN1C(=O)N(c2ccc(Cl)cc2)C(N(O)C(=O)Nc2ccc(Cl)cc2)C1(C)C` (stereo unspecified) the AC50 was 4.47 µM (active).
With `FC(F)(F)c1ccccc1-c1nccc(NCCN2CCOCC2)n1` the AC50 was 15.8 µM (active).
With `COc1ccc(NC(=O)C2c3cc(OC)c(OC)cc3C(=O)N(C)C2c2cccnc2)cc1OC` (stereo unspecified) the AC50 was 25.1 µM (active).
